The list is not random: actives were taken first. Their share in the collection is about 0.68%.
Tb PYK inh – inhibitors of Trypanosoma brucei pyruvate kinase; Potency, µM (highest dose often 76.8 µM), inactives show top-dose activity, negative = inhibition, actives largely listed as inhibitors; actives 0.12% (n = 410,000); Q57TT1; TbPYK enzyme, Kinase-Glo Plus ATP luminescence, 45 min; note: nearly all actives have a fitted effect of over 50% in size
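T. brucei PYK with substrate was exposed to pin-transferred compounds across a concentration series, then started with 130 uM ADP (final). After 45 min at room temperature, Kinase-Glo Plus luminescence was read, normalized and curve-fitted.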
AMA1 RON2 block – AMA1-RON2 (P. falciparum) interaction inhibition; Potency, µM (series often up to 58.2 µM), inactives show at the top dose activity change, negative = inhibition, most hits filed as inhibitors; actives 0.2% (n = 360,000); AlphaScreen AMA1-biotinylated RON2 peptide binding;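 note: 0% = vehicle wells and -100% = peptide control; nearly all actives have a fitted effect of over 45% in size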
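AMA1 (3D7) with his tag at 25 nM final met compounds first, then biotinylated RON2 peptide at 25 nM; detection used donor plus acceptor beads, 10 µg/mL apiece, read by AlphaScreen after 30 min at room temperature.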
RE007 growth inh – less growth of the S. pombe RE007 Vpr strain; S. pombe RE007 Vpr strain, BacTiter-Glo ATP luminescence, 24 h; Potency, µM (titrated, usually from 92.2 µM), for the others: top-dose activity change, negative = less growth, actives largely listed as inhibitors; actives 0.21% (n = 360,000); active = well fitted falling curve with a large enough effect; inconclusive = small, poorly fitted or top-dose-only effect; inactive = no such curve, though single readings can be large or run the other way; note: nearly all actives have a fitted effect of over 50% in size
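Fission yeast strain RE007, carrying one chromosomally integrated HIV-1 vpr copy, was seeded at OD 0.01 in PMG+AL medium with 23 nL pinned compound. After 24 h at 30 °C and 99% humidity, viability was read by BacTiter-Glo luminescence.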
LmPK inh – inhibitors of Leishmania mexicana pyruvate kinase; Q27686; actives 0.37% (n = 290,000); purified LmPK, Kinase-Glo ATP luminescence, 1 h; Potency, µM (doses to about 57.5 µM), for the others: top-dose activity change, negative = inhibition, hits mostly inhibitors; AID 1721
Target sequence (Q27686 whole entry, looked up): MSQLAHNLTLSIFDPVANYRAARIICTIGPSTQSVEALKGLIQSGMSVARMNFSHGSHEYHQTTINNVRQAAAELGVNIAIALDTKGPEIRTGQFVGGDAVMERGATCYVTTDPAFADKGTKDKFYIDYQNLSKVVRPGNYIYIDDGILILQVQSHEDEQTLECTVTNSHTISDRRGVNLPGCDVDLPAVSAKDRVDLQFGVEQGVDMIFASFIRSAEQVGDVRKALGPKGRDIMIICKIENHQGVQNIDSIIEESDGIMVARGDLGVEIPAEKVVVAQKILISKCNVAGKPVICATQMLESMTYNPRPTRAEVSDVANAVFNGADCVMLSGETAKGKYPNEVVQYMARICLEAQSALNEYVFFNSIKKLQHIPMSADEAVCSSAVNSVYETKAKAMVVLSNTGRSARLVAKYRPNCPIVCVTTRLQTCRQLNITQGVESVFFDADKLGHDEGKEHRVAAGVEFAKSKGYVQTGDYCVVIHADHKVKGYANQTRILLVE
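In 50 mM imidazole pH 7.2 with 7 mM MgCl2, LmPK (0.1 nM) turned over PEP (0.5 mM) and ADP (0.1 mM) for 1 h at room temperature. Luciferase read-out of ATP.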
The depositor's hits bear a star. Unless noted, calls come from the whole dose curve; as a rule, active = well fitted curve in the direction sought with a large enough effect; inconclusive = small, poorly fitted or top-dose-only effect, or another doubt; inactive = no such curve, though single readings can be large; an effect the other way counts as inactive or inconclusive. Unless noted, % is set by controls: 0 for no effect and ±100 for the full control effect; potency is the fitted concentration of half-maximal effect.

For CCOc1ccc2c(c1)-c1c(ssc1=S)C(C)(C)N2C the results were Tb PYK inh -8.5%, AMA1 RON2 block 10µM*, RE007 growth inh -26.5% and LmPK inh -2.5%.
`O=C(COC(=O)c1c(Cl)cccc1Cl)Nc1cc(Cl)ccc1Oc1ccccc1` gave Tb PYK inh -6.5%, AMA1 RON2 block 8.1%, RE007 growth inh 15.7% and LmPK inh -0.1%.
Screening CCCS(=O)(=O)NC(=O)C1(C)CCCN(C(=O)COc2ccc(Cl)cc2Cl)C1 (stereo not given) returned Tb PYK inh 1.4%, AMA1 RON2 block -1.8% and RE007 growth inh 4.1%.
`COCCCNc1nc2ccccc2[nH]c1=O` gave Tb PYK inh -5.0%, AMA1 RON2 block 12.6%, RE007 growth inh -10.8% and LmPK inh -2.4%.
`Clc1nssc1=Nc1ccccc1` gave Tb PYK inh inconclusive, AMA1 RON2 block -9.9%, RE007 growth inh inconclusive and LmPK inh -17.5%.
`COC(=O)C1=C(c2ccc(F)cc2OCc2ccccc2)C[C@@H]2CC[C@H]1N2C(=O)NCc1ccccc1Br` gave Tb PYK inh 2.2%, AMA1 RON2 block -1.6% and RE007 growth inh 12.7%.
For Fc1ccc(-c2n[nH]c(=S)n2Cc2ccccc2)cc1 the results were Tb PYK inh inconclusive, AMA1 RON2 block 68.7%, RE007 growth inh 11.6% and LmPK inh -26.6%.
Screening Cc1occc1C(=O)Nc1ccc2c(c1)OCCO2 returned Tb PYK inh -17.1%, AMA1 RON2 block -9.1%, RE007 growth inh -14.5% and LmPK inh 12.6µM*.
Screening O=C(c1ccccc1)c1cc(Cl)ccc1N1C(=O)C=CC1=O returned Tb PYK inh 4.47µM*, AMA1 RON2 block -12.1%, RE007 growth inh 25.1µM* and LmPK inh inconclusive.
`Cc1c(C(=O)N2CC3(CC(c4cccc(NC(=O)[C@H]5CCC(=O)N5)c4)=NO3)C[C@@H]2C(N)=O)cc([N+](=O)[O-])cc1[N+](=O)[O-]` (stereo not given in full) gave Tb PYK inh 5.3%, AMA1 RON2 block 7.7%, RE007 growth inh 6.5% and LmPK inh 4.6%.
`Cn1c(-c2nonc2N)nc2ccccc21` gave Tb PYK inh -1.0%, AMA1 RON2 block 2.6%, RE007 growth inh 1.6% and LmPK inh 2.0%.
For O=C(c1ccccc1)N1CCN(c2ccc(NCc3ccc4c(c3)OCO4)cc2)CC1 the results were Tb PYK inh -28.4%, AMA1 RON2 block 28.2µM*, RE007 growth inh -26.2% and LmPK inh 3.0%.
CCCSc1nn2c(=O)c3ccccc3nc2s1 was read as Tb PYK inh 6.6%, AMA1 RON2 block 0.9%, RE007 growth inh inconclusive and LmPK inh 14.1µM*.
`O=C(Nc1nc2cc3c(cc2s1)OCO3)c1ccco1` gave Tb PYK inh -10.1%, AMA1 RON2 block 4.0%, RE007 growth inh inconclusive and LmPK inh 15.8µM*.
COc1ccc(-n2c(-c3cnccn3)n[nH]c2=S)cc1 was read as Tb PYK inh inconclusive, AMA1 RON2 block -2.3%, RE007 growth inh -5.4% and LmPK inh -2.7%.
Screening O=C(Nc1ccc(C(=O)N2CCCC2)cc1)c1ccc2c(c1)OCO2 returned Tb PYK inh 0.6%, AMA1 RON2 block 4.5%, RE007 growth inh inconclusive and LmPK inh 15.8µM*.
COc1cc(OC)c(OC)cc1/C=N/N(C)c1ccccc1 was read as Tb PYK inh -1.9%, AMA1 RON2 block 31.6µM*, RE007 growth inh inconclusive and LmPK inh 4.3%.
Screening Cn1c(SCC(=O)N2CCOCC2)nnc1-c1cccc(NC(=O)c2ccccc2F)c1 returned Tb PYK inh 2.2%, AMA1 RON2 block -15.7%, RE007 growth inh -26.2% and LmPK inh -0.2%.
Screening Clc1ccc(/C=N/N2CCN(Cc3ccccc3Cl)CC2)cc1 returned Tb PYK inh -1.6%, AMA1 RON2 block 12.6µM*, RE007 growth inh inconclusive and LmPK inh 6.5%.

Screening results deposited in PubChem by National Center for Advancing Translational Sciences (NCATS).
